Measurements published in PubChem BioAssay (Tox21).
Inconclusive results are not listed. A call without a number means that no potency is given here. Unmarked numbers belong to inactive results. The source made the active and inactive calls. Calls follow the shape of the full dose curve.

Biological target: Thyrotropin receptor (Homo sapiens) (UniProt P16473)
Test: qHTS assay to identify small molecule antagonists of the thyroid stimulating hormone receptor (TSHR) signaling pathway (AID 1259385); also: nearly all actives have a fitted effect of over 20% in size
Settings: TSHR-HEK293 cAMP HTRF, TSH-stimulated antagonist mode; series mostly up to 92.4 µM
Excerpt: U.S. Tox21 Program National Center for Advancing Translational Sciences [NCATS] NIH Chemical Genomics Center [NCGC] U.S. Environmental Protection Agency [EPA] National Institutes of Environmental Health Sciences [NIEHS] National Toxicology Program [NTP] U.S. Food and Drug Administration [FDA] Tox21 Assay Overview: TSHR is the receptor for thyrotropin (thyroid stimulating hormone or TSH), a member of the glycoprotein hormone family. TSH is released by the anterior pituitary gland and is the main regulator of thyroid gland growth and development. Upon binding circulating thyrotropin, a G-protein signal cascade activates adenylyl cyclase and […] cAMP concentration is increased. cAMP is a key second messenger involved extensively in cellular signal transduction pathways associated with the majority of G-protein coupled receptors (GPCRs). The activation of these GPCRs by neurotransmitters, lipids, nucleotides, peptides and hormones results in the activation or the inhibition of plasma membrane-bound adenylate cyclase through heterotrimeric G-proteins. A cell-based TSHR assay can be used to screen chemical compounds that modulate TSHR either in agonist or antagonist mode.
Tox21 Assay Protocol Summary: TSHR-Hek293 cells were dispensed at 800 cells/4uL/well in 1536-well white plates using a Multidrop dispenser. After the assay plates were incubated at a 37C/5% CO2 incubator for 18 hrs, 23 nL of compounds dissolved in DMSO, positive controls or DMSO only was transferred to the assay plate by a pin tool, followed by 1 ul medium containing Ro20-1724. For the antagonist mode screening, 1 uL of TSH was added on the top of the cell/compound mixtures to achieve a final agonist concentration of 1.5 ng/mL. After 30 min of incubation at room temperature, 2.5 ul/well of cAMP-d2 and 2.5 ul/well of anti-cAMP-cryptate were added respectively into the assay plates using a Flying Reagent Dispenser. The plates were incubated at room temperature for 1 hr. The fluorescence intensity in the plates was measured using an Envision plate reader. Each test compound was measured at 15 concentrations and in triplicates.
Potency is read from the fitted curve at half-maximal effect.

Chain of Thyrotropin receptor (Homo sapiens) (P16473 whole entry, looked up): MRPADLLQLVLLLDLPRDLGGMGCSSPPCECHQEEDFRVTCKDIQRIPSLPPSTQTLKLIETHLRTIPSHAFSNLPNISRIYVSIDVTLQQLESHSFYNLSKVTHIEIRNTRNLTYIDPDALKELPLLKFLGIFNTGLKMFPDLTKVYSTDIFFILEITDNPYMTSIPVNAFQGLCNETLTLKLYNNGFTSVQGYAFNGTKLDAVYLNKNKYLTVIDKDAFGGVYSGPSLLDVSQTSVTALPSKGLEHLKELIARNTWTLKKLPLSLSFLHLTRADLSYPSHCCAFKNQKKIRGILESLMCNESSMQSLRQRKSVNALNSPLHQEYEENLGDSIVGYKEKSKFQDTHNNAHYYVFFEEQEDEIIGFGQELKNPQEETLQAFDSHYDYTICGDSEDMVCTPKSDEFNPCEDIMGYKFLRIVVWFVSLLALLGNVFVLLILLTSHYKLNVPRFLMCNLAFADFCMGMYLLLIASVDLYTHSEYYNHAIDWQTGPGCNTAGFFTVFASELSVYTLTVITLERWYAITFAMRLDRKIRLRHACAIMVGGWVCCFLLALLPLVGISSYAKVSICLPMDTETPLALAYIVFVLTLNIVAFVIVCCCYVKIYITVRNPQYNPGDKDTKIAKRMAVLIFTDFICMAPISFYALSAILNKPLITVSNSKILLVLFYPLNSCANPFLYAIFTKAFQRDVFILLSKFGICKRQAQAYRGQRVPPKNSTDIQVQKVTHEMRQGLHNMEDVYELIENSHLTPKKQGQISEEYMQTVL

SMILES	Potency	activity change, negative = inhibition
CO[Si](CCCNc1ccccc1)(OC)OC	inactive	–
COC(=O)C1=C(C)NC(C)=C(C(=O)OCC(C)C)C1c1ccccc1[N+](=O)[O-] (stereo not given)	inactive	–
NC(=O)C1(N2CCCCC2)CCN(CCCN2c3ccccc3CCc3ccc(Cl)cc32)CC1	29.8 µM (active)	–
CCCCCCCCCCCCc1ccc(O)cc1	inactive	–
C=CC(=O)OCC(CO)(COCC(COC(=O)C=C)(COC(=O)C=C)COC(=O)C=C)COC(=O)C=C	inactive	–
CCc1cc(Cc2cc(CC)cc(C(C)(C)C)c2O)c(O)c(C(C)(C)C)c1	inactive	–
Cc1cc(O)c(Cl)c(C)c1Cl	inactive	–
O=C1CCCc2c1cc1ccc3cccc4ccc2c1c34	inactive	–
O=C1Cc2cc(CCN3CCN(c4nsc5ccccc45)CC3)c(Cl)cc2N1	inactive	–
CC(C)(C)c1ccc(C(=O)CCCN2CCC(OC(c3ccccc3)c3ccccc3)CC2)cc1	inactive	–
O=C(N/N=C/c1ccccc1O)c1ccncc1	inactive	–
C/C=C(\C)C(=O)OCc1ccccc1	inactive	–
Cc1nc(-c2ccc3c(c2)CCN(CCC2CCC(NC(=O)/C=C/c4ccc(F)cc4)CC2)CC3)no1 (stereo not given)	inactive	–
CC(NN)c1ccccc1 (stereo not given)	–	-2.3% [at 19 µM]
CC(C)OC(=O)c1cc2c(OCC(O)CNC(C)(C)C)cccc2[nH]1 (stereo not given)	inactive	–
CCCCCCCCCCC=O	inactive	–
CC(C)(C)CC(C)(C)c1ccc(O)c(Cc2ccc(Cl)cc2Cl)c1	inactive	–
CCCCCCCCCCCCCCCCCC[N+](C)(C)Cc1ccccc1	inactive	–
O=S1(=O)CC(Cl)(Cl)C(Cl)(Cl)C1	48.6 µM (active)	–
CCOC(=O)O[C@H](C)OC(=O)c1ccc2c(c1)cc(C(=O)NC1CCN(C(C)C)CC1)n2Cc1cc(-c2ccc(Cl)s2)on1	64.1 µM (active)	–

SMILES	Potency	activity change, negative = inhibition
CCOC(=O)c1nc(C(Cl)(Cl)Cl)n(-c2ccc(Cl)cc2Cl)n1	inactive	–
CCCCCCCCCCn1cc[n+](CCCCCCCCCC)c1C	54.5 µM (active)	–
Cc1c(C)c2c(c(C)c1O)CCC(C)(COc1ccc(CC3SC(=O)NC3=O)cc1)O2 (stereo not given)	inactive	–
C[n+]1ccn(Cc2ccccc2)c1	inactive	–
NC(=O)CC[C@@H]1NC(=O)[C@H](Cc2ccccc2)NC(=O)[C@H](Cc2ccc(O)cc2)NC(=O)CCSSC[C@@H](C(=O)N2CCC[C@H]2C(=O)N[C@@H](CCCN=C(N)N)C(=O)NCC(N)=O)NC(=O)[C@H](CC(N)=O)NC1=O	inactive	–
CC(C)(C)C(=O)OCOC(=O)C1N2C(=O)CC2S(=O)(=O)C1(C)C (stereo not given)	inactive	–
CC(C)(C)NC(=O)[C@@H]1C[C@@H]2CCCC[C@@H]2CN1C[C@@H](O)[C@H](Cc1ccccc1)NC(=O)[C@H](CC(N)=O)NC(=O)c1ccc2ccccc2n1	inactive	–
NC(=O)NS(=O)(=O)c1ccc(N)cc1	inactive	–
[Cl][Bi]([Cl])([c]1ccccc1)([c]1ccccc1)[c]1ccccc1	inactive	–
COC(=O)c1cc(Cl)ccc1OC	inactive	–
O=C(Oc1cccc2cccnc12)c1ccccc1	inactive	–
CCCCCCC[N+](CC)(CC)CCCCc1ccc(Cl)cc1	inactive	–
CN(C)C(=O)C1(N2CCCCC2)CCN(CC[C@@]2(c3ccc(Cl)c(Cl)c3)CN(C(=O)c3ccccc3)CCO2)CC1	64.1 µM (active)	–
O=c1[nH]sc2cc(Cl)ccc12	inactive	–
C[C@H]1[C@H]2CC[C@H]3[C@@H]4CC=C5C[C@@H](N(C)C)CC[C@]5(C)[C@H]4CC[C@]23CN1C	inactive	–
CCOC(=O)O[C@]1(C(=O)OCCl)CC[C@H]2[C@@H]3CCC4=CC(=O)C=C[C@]4(C)[C@H]3[C@@H](O)C[C@@]21C	inactive	–
CN(C)c1ccc(C2(c3ccc(N(C)C)cc3)OC(=O)c3cc(N(C)C)ccc32)cc1	inactive	–
CCC(Cl)C(Cl)C(Cl)CC(Cl)C(Cl)C(C)Cl (stereo not given)	inactive	–
OCc1c[nH]c2ccccc12	inactive	–
Cc1ccc(O)c(C(C)(C)C)c1	inactive	–
